# GLA inh pH 4.5: blocks human alpha-galactosidase A at pH 4.5; P06280; purified enzyme, 4-MU-alpha-Gal fluorescence, pH 4.5; activity change, negative = inhibition, % at 105 µM; 230,000 tested, under 10 active;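 also: 0% = full activity with enzyme and -100% = basal without enzyme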
# Target sequence (P06280 whole entry, looked up): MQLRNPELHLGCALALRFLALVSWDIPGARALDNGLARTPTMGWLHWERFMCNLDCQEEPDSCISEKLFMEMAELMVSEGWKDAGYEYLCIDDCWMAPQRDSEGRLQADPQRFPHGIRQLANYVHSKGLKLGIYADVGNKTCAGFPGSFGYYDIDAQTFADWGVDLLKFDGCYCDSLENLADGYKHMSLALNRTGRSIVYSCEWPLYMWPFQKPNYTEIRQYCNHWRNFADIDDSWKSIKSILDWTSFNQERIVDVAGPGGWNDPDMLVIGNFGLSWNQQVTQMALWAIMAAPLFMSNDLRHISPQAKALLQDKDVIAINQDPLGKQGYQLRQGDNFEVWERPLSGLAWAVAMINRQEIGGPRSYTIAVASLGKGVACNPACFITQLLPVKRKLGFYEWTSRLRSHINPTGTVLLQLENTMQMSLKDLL
# GLA spleen mod: inhibits or activates alpha-galactosidase in human spleen homogenate | human spleen homogenate, 4MU-alpha-Gal fluorescence, 40 min | Potency, µM (top dose mostly 80 µM), for the others: top-dose activity change, negative = inhibition, usual class: inhibitors | hit rate 0.008% among 240,000;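 also: potency is read from the fitted curve at half-maximal effect; 0% = enzyme with vehicle and -100% = no enzyme basal signal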
#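 Fluorogenic readout (Ex 365/Em 440 nm) of 4-methylumbelliferone released from 1 mM 4-MU-alpha-galactoside by spleen homogenate, 40 min at 37C, pH 5.0. Data normalized to no-enzyme and enzyme controls; Hill-equation AC50 from compound titrations.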
# HTT ATP protect: cytoprotection in Huntington HTT-Q103 PC12 cell model | Potency, µM (doses to about 56.4 µM), inactives show cytoprotection (ATP increase), most hits filed as activators | PC12 HTT-Q103 induced, cytoprotection, ATP luminescence, 40 h | hit rate 0.14% among 230,000 | AID 1471; also: potency is read from the fitted curve at half-maximal effect; % of control where 0% means no effect; nearly all actives have a fitted effect of over 45% in size
#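 Compounds added alongside 100 nM tebufenozide, which induces toxic Q103 huntingtin exon 1-GFP in stable PC12 cells; surviving cells quantified by luminescent ATP measurement. Medium: phenol red-free DMEM, 5% equine and 5% calf serum.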
# HTT aggregate: mutant huntingtin aggregation inhibition; PC12 HttQ103-GFP aggregates, Acumen cytometry, 40 h; Potency, µM (highest dose often 46.1 µM), for the others: top-dose activity change, negative = inhibition, actives largely listed as inhibitors; hit rate 1.1% among 220,000; also: potency is read from the fitted curve at half-maximal effect; % is scaled to controls: 0 for no effect and ±100 for the full control effect; nearly all actives have a fitted effect of over 60% in size
#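 PC12/HTTQ103-GFP, ecdysone-inducible; teb 100 nM; cpd qHTS titration; GFP aggregates read on laser cytometer, Ex 488/Em 500-530 nm.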
# * hit, by the source's call; u = inconclusive; x = no result shown; ! = not active in a repeat; [ ] = dose if it differs, or a comment. In the library only some 1.2% were active in any assay of this set; here they are far more common. Calls follow the shape of the dose curve; as a rule, active = well fitted curve in the direction sought with a large enough effect; inconclusive = small, poorly fitted or top-dose-only effect, or another doubt; inactive = no such curve, though single readings can be large; an effect the other way counts as inactive or inconclusive.
SMILES,GLA inh pH 4.5,GLA spleen mod,HTT ATP protect,HTT aggregate
CCN1CCN(C2=CC3=CC(=C(C#N)C#N)CCC3CC2)CC1 (configuration not stated),-7,-13%,x,2.8µM*
Cc1ccc(S(=O)(=O)NC(C)C(=O)NC2CCCCCC2)cc1 (configuration not stated),0,0%,-2%[0.074 µM],0.89µM*
N/C(=N\OC(=O)COc1ccccc1)c1cccnc1,0,1%,32%,-10%
CN(c1cccc(NC(=O)c2ccc(C(C)(C)C)cc2)c1)S(C)(=O)=O,-8,1%,-164%,11µM*
Cc1ccc2ccccc2c1[N+](=O)[O-],x,5%,1%,x
CCOC(=O)C1C(C(=O)OC)=C(CC(C)C)c2ccccc2N1S(=O)(=O)C(F)(F)F (configuration not stated),-13,-6%,-14%,x
FC(F)(F)c1nnc2c(Sc3ccccn3)nc3ccccc3n12,1,8%,11µM*,x
Cc1cc(-c2ccccc2)nc(N/N=C/c2ccc([N+](=O)[O-])cc2)n1,-5,-23%,x,0.028µM*
O=C(C1CCC(CNS(=O)(=O)c2cccc3nsnc23)CC1)N1CC=C(c2ccccc2)CC1 (configuration not stated),-9,0%,-36%,8.9µM*
O=C(Nc1ccccc1)c1nnsc1S(=O)c1ccc(Cl)cc1 (configuration not stated),-6,2%,-102%,u
OCc1nc2ccccc2n1Cc1c(F)cccc1Cl,2,-1%,2%[10 µM],-14%[9.22 µM]
Cc1cccc(NC(=S)N=Nc2c(O)[nH]c3ccccc23)c1,-7,-4%,x,4µM*
O=C(CC(=O)c1cc(Cl)ccc1O)c1ccccc1,-7,-30%,4%[10 µM],11µM*
Cc1sc2ncnc(N(C)Cc3cccs3)c2c1C,-19,-2%,-4%,u
CN(C)c1ccc(/C=C/c2ccc3c4ccccc4ccc3[n+]2-c2ccccc2)cc1,-4,10%,-45%[10 µM],4µM*
CC(=O)Cc1nsc(NC(=O)c2ccc(-c3cc(C(F)(F)F)ccc3Cl)o2)n1,-2,-5%,0%,2µM*
O=c1[nH]c(=O)n(Cc2ccco2)c2c1C(C(F)(F)F)(C(F)(F)F)N=C(c1ccc(F)cc1)N2,5,5%,-87%[10 µM],1.3µM*
O=C(O)c1ccccc1-c1c2ccc(=O)cc-2oc2cc(O)ccc12,-10,8%,-125%,0.032µM*
NC(Cc1cc(I)c(Oc2cc(I)c(O)c(I)c2)c(I)c1)C(=O)O (configuration not stated),8,10%,-32%,x
CC1=C(C(=O)OCc2ccc3c(c2)OCO3)C(c2ccc(F)cc2)NC(=O)N1 (configuration not stated),3,-10%,-38%,1.4µM*
Cc1c(C(=O)N(C)Cc2ccccc2)oc2ccc(S(=O)(=O)N3CCCC3)cc12,-9,-5%,-77%,11µM*
CCOC(=O)C1=C(C)NC(=O)NC1c1ccc2c(c1)OCCO2 (configuration not stated),-6,-7%,1%,-7%
CC(C)n1c(-c2ccc(C(C)(C)C)cc2)n[nH]c1=S,3,7%,-20%,8.9µM*
O=c1[nH]cnc2sc3c(c12)CCCC3,9,14%,11%,13µM*
COc1ccc(C(NC(C)=O)c2ccc3cccnc3c2O)c(OC)c1 (configuration not stated),-4,0%,-107%,4µM*
SMILES,GLA inh pH 4.5,GLA spleen mod,HTT ATP protect,HTT aggregate
CC#CCN1c2ccccc2[C@]23C[C@@H](C(=O)OC)N(C(=O)COCc4ccccc4)C2=NC(C(=O)OC)=C(C(=O)OC)[C@H]13,3,2%[17.5 µM],-6%[10 µM],x
CC(=O)c1ccc(Nc2c3ccccc3cc3occc23)cc1,x,1%,x,x
O=S(=O)(Nc1cccc2cccnc12)c1ccc(S(=O)(=O)N2CCCC2)cc1,-3,-2%,0%[10 µM],0.79µM*
CC(C)C[C@H](NC(=O)CNC(=O)[C@@H]1CCCN1C(=O)[C@H](CCCNC(=N)N)NC(=O)[C@H](CC(=O)O)NC(=O)[C@@H](NC(=O)[C@H](CC(N)=O)NC(=O)[C@@H](NC(=O)[C@H](CC(=O)O)NC(=O)CNC(=O)[C@@H](NC(=O)[C@@H](NC(=O)[C@H](C)NC(=O)[C@@H](N)CCC(N)=O)[C@@H](C)O)C(C)C)C(C)C)[C@@H](C)O)C(=O)N[C@@H](CC(C)C)C(=O)N[C@@H](CC(=O)O)C(=O)N[C@@H](CC(C)C)C(=O)N[C@@H](CCCCN)C(=O)O,x,-8%,x,x
COc1ccc(C(=O)NCc2oc(-c3ccccc3)cc2C(=O)O)cc1,-5,3%,-1%[0.074 µM],3.2µM*
CS(=O)(=O)Nc1ccccc1C(=O)Nc1cc(Cl)cc(Cl)c1,-1,-1%,-57%[10 µM],8.9µM*
CC(=O)OCC(NC(=O)C(CCCCNC(=O)OCc1ccccc1)NC(=O)OC(C)(C)C)C1OC(n2cc(C)c(=O)[nH]c2=O)C(OC(C)=O)C1OC(C)=O (configuration not stated),x,-18%,x,x
Cn1nc(C(F)(F)F)c(/C=N/OC(=O)c2ccccc2)c1Sc1ccc(Cl)cc1,0,25%,-8%,14µM*
Fc1ccc(NCc2nnc(SCc3nnc(-c4ccccc4)o3)n2Cc2ccccc2)cc1,4,-2%,19%[10 µM],13µM*
Cc1cccn2c(=O)c(-c3nnn[nH]3)cnc12,x,x,1%,8%
FC(F)(F)c1nnc2c(Sc3ccccc3)nc3ccccc3n12,2,1%,20%[10 µM],0%
O=C1CC(NC(=O)C(F)(F)F)c2cc3c(cc21)OCO3 (configuration not stated),-7,-10%,-1%[10 µM],-3%
Cc1ccccc1N=Cc1cc2c(cc1O)OC(N)=C(C#N)C2c1ccccc1 (configuration not stated),7,5%,26%[1.9 µM],u
O=C(CN1CCCc2ccccc21)N/N=C/c1c(O)ccc2ccccc12,-12,8%,-55%[10 µM],10µM*
C[C@@H]1CC[C@H]2C(=O)O[C@H](CN=[N+]=[N-])CN2[C@@H]1c1ccc(Br)cc1,x,6%[17.5 µM],-33%[10 µM],x
CCCNC(=O)Nc1ccc(F)c(Cl)c1,-11,3%,-20%,-9%
Cc1nc(Nc2c(Cl)cccc2Cl)sc1C(=O)Nc1ccccc1,-3,-11%,-15%[10 µM],11µM*
CCCc1cc(=O)[nH]c(Nc2ccc(N3CCCCC3)cc2)n1,-1,0%,-22%[0.074 µM],u
Cc1cccc(NC(=S)NNC(=O)COc2ccc(Cl)cc2Cl)c1,-11,5%,13%[10 µM],u
Cn1c(/C=N/Nc2nc3ccccc3[nH]2)nc2ccccc21,-2,2%,-138%,u

# Compound activity (PubChem)
